HT1080 IDH1KD tx – HT-1080 IDH1 knockdown cell toxicity (counter line). 360,000 compounds, 2% hits. AID 686971. HT-1080 IDH1 knockdown viability, ATP luminescence, 48 h. Potency, µM (highest dose often 46.1 µM), for the others: at the top dose activity, negative = toxicity, usual class: cytotoxic;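 note: potency is the fitted concentration of half-maximal effect; 0% = DMSO wells and -100% = cell-free medium wells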
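Using the IDH1-knockdown HT-1080 line run in the same batch and compound series as the NT line, viability after 48 h at 37 °C was determined by CellTiter-Glo luminescence and expressed as % activity.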
DT40 TDP1 no CPT – qHTS for Inhibitors of human tyrosyl-DNA phosphodiesterase 1 (TDP1): qHTS in cells in absence of CPT | DT40 Tdp1-/- hTDP1 cells, no CPT, ATP luminescence, 48 h | Potency, µM (doses to about 46.2 µM), for inactives: top-dose activity change, negative = growth inhibition, usual class: inhibitors | 420,000 compounds, 15% hits; note: potency is the fitted concentration of half-maximal effect; nearly all actives have a fitted effect of over 55% in size
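No-CPT arm: Tdp1-/-;hTDP1 DT40 cells (400/well) plus compounds, incubated ≥48 hr at 37 °C. Readout CellTiter-Glo luminescence.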
TDP1 cell CPT – growth inhibition of DT40 Tdp1-/-;hTDP1 cells with camptothecin (screen for TDP1 inhibitors); chicken DT40 Tdp1-/-;hTDP1 cells + 20 nM CPT, ATP luminescence, 48 h; AID 686979; Potency, µM (titrated, usually from 46.2 µM), for the others: at the highest dose activity change, negative = growth inhibition, most hits filed as inhibitors; 420,000 compounds, 12% hits; note: potency is the fitted concentration of half-maximal effect; nearly all actives have a fitted effect of over 55% in size
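Chicken DT40 Tdp1-/- cells complemented with human TDP1, 400 cells/well, exposed to compounds plus 20 nM camptothecin for at least 48 h at 37 C; viability read as ATP content by CellTiter-Glo luminescence.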
HT1080NT lethal – kills 2HG-producing HT-1080-NT fibrosarcoma cells | Potency, µM (highest dose often 46.1 µM), for inactives: top-dose activity, negative = less viability, usual class: cytotoxic | HT-1080-NT fibrosarcoma viability, CellTiter-Glo ATP luminescence, 48 h | 360,000 compounds, 1.6% hits;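 note: NT is the 2HG producing partner of a matched IDH1 knockdown line; potency is the fitted concentration of half-maximal effect; 0% = DMSO-treated cells and -100% = media-only wells without cells; nearly all actives have a fitted effect of over 55% in size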
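750 cells/well, RPMI + 5% FBS; 2 h settle, compound pin-transfer, 48 h at 37 degrees C. CellTiter-Glo 10 min RT, luminescence. Normalized to DMSO and media-only wells.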
IL1B secr inh – inhibitors of inflammasome signaling (IL-1 beta secretion). THP-1 LPS/ATP IL-1B secretion, AlphaLISA, 16 h; hits give low values. activity change, % at 57.5 µM. 360,000 compounds, 4.7% hits. AID 743279; in the data active = activity change below about -50%; inconclusive = mostly about -30% to -49%
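THP-1 cells pretreated 1 hr with compounds (up to 57.5 uM final), then stimulated with LPS (250 ng/mL final) plus ATP (1.25 mM final); secreted IL-1B measured by AlphaLISA after 16 hr, decreased signal indicating inhibition.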
ELG1 DNA repair – ELG1-dependent DNA repair inhibition; HEK293T ELG1-luciferase reporter, luminescence, 16 h; DNA damage induced by 5-fluorouridine; Potency, µM (highest dose often 46.1 µM), for inactives: at the top dose activity change, negative = inhibition, usual class: inhibitors; 330,000 compounds, 2.3% hits; AID 504467; note: potency is the fitted concentration of half-maximal effect; nearly all actives have a fitted effect of over 55% in size
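Overnight (16 hr) co-exposure of 2,000 cells/well to 5-fluorouridine and compound at 37 °C preceded detection. Luciferase was quantified via ONE-Glo luminescence; loss of signal denotes inhibition.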
* = called active by the depositor; i = inactive; ? = inconclusive; nt = no result given; [ ] = dose if it differs, or a comment. In the library only some 19% were active in any assay of this set; here they are far more common. Unless noted, calls come from the whole dose curve; as a rule, active = well fitted curve in the direction sought with a large enough effect; inconclusive = small, poorly fitted or top-dose-only effect, or another doubt; inactive = no such curve, though single readings can be large; an effect the other way counts as inactive or inconclusive. Unless noted, % is set by controls: 0 for no effect and ±100 for the full control effect.

SMILES	HT1080 IDH1KD tx	DT40 TDP1 no CPT	TDP1 cell CPT	HT1080NT lethal	IL1B secr inh	ELG1 DNA repair
CC(OC(=O)c1cccs1)C(=O)NCc1ccco1 (stereo unspecified)	2%	4%	-15%	15%	2	7%
c1ccc2c(N3CCOCC3)nc(N3CCOCC3)nc2c1	-27%	?	?	0%	-3	?
Cn1c(=O)c2sccc2n2c(CCCC(=O)N3CCN(c4ccccn4)CC3)nnc12	8%	-7%	0%	-6%	19	2%
O=C(Nc1ccc(Cl)c(C(F)(F)F)c1)NC1CC2CCCC(C1)N2C1CC1 (stereo unspecified)	?	11µM*	11µM*	?	?	nt
On1c2c(c3c4nonc4ccc31)CCCC2	nt	nt	nt	nt	nt	13µM*
Cc1ccc(S(=O)(=O)NCCCN2CCCC2)cc1	4%	1%	-14%	6%	10	0%
COc1ccc(NC(=O)c2nc(C)c(C3(C)CC(c4cccnc4)=NO3)s2)cc1 (stereo unspecified)	6.5µM*	3.7µM*	5.8µM*	?	31	?
COC(=O)c1ccc(NC(=O)c2cccc(N3C(=O)C4C5C=CC(C6CC56)C4C3=O)c2)cc1 (stereo unspecified)	-1%	7.3µM*	8.2µM*	-2%	i	?
Cc1cnc(CNc2ccnc(-c3ccccc3C(F)(F)F)n2)cn1	nt	-2%	-9%	nt	nt	nt
Cc1cccn2c(=O)c3cc(C(=O)N(Cc4ccccc4)C(C)C)sc3nc12	nt	21µM*	16µM*	nt	nt	nt
CC(C)c1ccc(OCC(O)CN2CCN(c3ccccc3)CC2)cc1 (stereo unspecified)	16µM*	?	?	?	-74*	-2%
CC(Cc1cccs1)NC(=O)Nc1cccc(Cl)c1 (stereo unspecified)	-10%	?	?	-15%	-1	-6%
COc1ccc(-c2nnc(SCC(=O)NC3CC3)o2)cc1	5%	-5%	5%	-1%	17	?
CC(=O)c1c2c3c(c(Br)ccc3n(C)c1=O)C(=O)c1ccccc1-2	15%	23µM*	?	20%	-20	28%
CCC(=O)N1CCN(c2ccc(Cl)cc2NC(=O)c2ccc([N+](=O)[O-])o2)CC1	?	?	18µM*	?	3	-17%
O=C(NNC(=O)c1ccc(Cl)cc1Cl)Nc1ccccc1	30%	-5%	-1%	29%	-19	0%
O=C(N/N=C/c1ccc2c(c1)OCO2)c1ccccn1	?	?	?	?	-24	?
Cn1cnnc1SCC(=O)NNC(=O)c1ccc([N+](=O)[O-])cc1	-14%	19%	32%	-11%	12	5%
CCOC1=C2[C@@H](CN(S(=O)(=O)c3ccc(C)cc3)[C@H]2c2ccccc2F)[C@H]2C(=O)N(C3CCCCC3)C(=O)[C@H]2C1	10%	?	?	24%	-6	nt
COc1cc2c(NC3CCN(C)CC3)nc(N3CCN(C)CC3)nc2cc1OCCOCCN(C)C	nt	-9%	-15%	nt	nt	nt
O=C(N/N=C/c1ccc(-c2cccc([N+](=O)[O-])c2)o1)[C@H]1C[C@@H]1c1ccccc1	-2%	16µM*	29µM*	4%	-20	?
OC(c1ccc(Cl)c(Cl)c1)c1ncc(-c2ccccc2C(F)(F)F)[nH]1 (stereo unspecified)	?	18µM*	?	?	-12	nt
CC1=C(C(=O)Nc2ccccc2F)C(c2ccsc2)C2=C(CC(c3ccccc3)CC2=O)N1 (stereo unspecified)	-19%	26µM*	26µM*	-17%	-18	?
COc1ccccc1OCCCCCNCCO	20%[9.24 µM]	-9%	-14%	-14%	-2	13%
O=C(CSc1nc2ccccc2c(=O)n1Cc1ccccc1)Nc1ccc(Br)cc1C(=O)O	-9%	-27%	-24%	-16%	0	0%
SMILES	HT1080 IDH1KD tx	DT40 TDP1 no CPT	TDP1 cell CPT	HT1080NT lethal	IL1B secr inh	ELG1 DNA repair
COc1ccccc1CNC(=O)CSc1nc(-c2ccccc2)cn1N	1%	-17%	?	-3%	0	4%
CC1=C(C(=O)OCCOc2ccccc2)C(c2ccsc2)NC(=O)N1C (stereo unspecified)	-17%	21µM*	?	0%	-23	23µM*
Cn1c(SCc2ccccc2F)nc2cccnc21	3%	-27%	3%	9%	-5	?
C[n+]1ccc(/C=C/c2cccs2)cc1	?	-14%	-19%	-20%	14	?
COCCOC(=O)c1c(NC(=O)CN2CCOCC2)sc(C(N)=O)c1C	15%	-12%	-15%	13%	4	-7%
O=C(CSc1nc2ccccc2c(=O)n1CCCC(=O)N1CCCC1)NCc1ccco1	-5%	-18%	-25%	-5%	?	-7%
Cc1ccc(CN2CN(S(=O)(=O)c3cccs3)c3nc4ccccc4nc32)cc1	12%	21µM*	16µM*	8%	-21	?
CCOc1ccccc1CNC(=O)C1CCN(c2nnc(C)c3c(C)n(-c4ccc(C)cc4)nc23)CC1	13µM*	13µM*	5.8µM*	?	-96*	?
CCOC(=O)c1c(N/C=C(\C#N)c2nc(-c3ccc(OC(C)=O)cc3)cs2)sc2c1CCC2	9%	7%	-7%	13%	0	nt
CC(C)(C)c1ccc(C(=O)NCC(=O)N2CCC3(CC2)NCCc2[nH]cnc23)cc1	-4%	0%	-2%	21%	8	25%
N#C/C(=C(/O)COc1ccc(Br)cc1)c1nnc2n1CCCCC2	9%	9%	-5%	2%	11	6%
CC(=O)CC1(O)C(=O)N(Cc2ccccc2)c2ccccc21 (stereo unspecified)	0%	?	?	1%	14	30%
CC(=O)NC(c1ccc(C)cc1)c1cc(Cl)c2cccnc2c1O (stereo unspecified)	?	4.1µM*	5.2µM*	-27%	42	?
CCNC(=S)NN(c1ccccc1)c1ccccc1	6%	-7%	-11%	4%	5	?
O=C(Nc1ccc(Cl)cc1C(=O)N1CCCC1)c1cccc([N+](=O)[O-])c1	10%	-15%	-16%	5%	23	3%

Screening data from PubChem BioAssay.
